The whole screen tested about 290,000 compounds, of which about 2,200 (0.76%) were called active. No stated cut-off is given here; in the data, active means inhibition above about 30%; inconclusive means no clear call, values can overlap the other calls; inactive means below that. The sample as a whole holds a higher share of actives than the screen did.

For this test, the target named is Protein RecA (Mycobacterium tuberculosis (strain ATCC 25618 / H37Rv)) (UniProt P9WHJ3). The experiment in a line: Mtb RecA intein splicing inhibitors, primary screen, biochemical, fluorescence, HTS (AID 2221).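 Further: 0% = vehicle wells and 100% = reference inhibitor control wells.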 To be noted: cell-free RecA intein splicing, hits give high values, concentration not given here.
Sequence of Protein RecA (Mycobacterium tuberculosis (strain ATCC 25618 / H37Rv)) (P9WHJ3 whole entry, looked up): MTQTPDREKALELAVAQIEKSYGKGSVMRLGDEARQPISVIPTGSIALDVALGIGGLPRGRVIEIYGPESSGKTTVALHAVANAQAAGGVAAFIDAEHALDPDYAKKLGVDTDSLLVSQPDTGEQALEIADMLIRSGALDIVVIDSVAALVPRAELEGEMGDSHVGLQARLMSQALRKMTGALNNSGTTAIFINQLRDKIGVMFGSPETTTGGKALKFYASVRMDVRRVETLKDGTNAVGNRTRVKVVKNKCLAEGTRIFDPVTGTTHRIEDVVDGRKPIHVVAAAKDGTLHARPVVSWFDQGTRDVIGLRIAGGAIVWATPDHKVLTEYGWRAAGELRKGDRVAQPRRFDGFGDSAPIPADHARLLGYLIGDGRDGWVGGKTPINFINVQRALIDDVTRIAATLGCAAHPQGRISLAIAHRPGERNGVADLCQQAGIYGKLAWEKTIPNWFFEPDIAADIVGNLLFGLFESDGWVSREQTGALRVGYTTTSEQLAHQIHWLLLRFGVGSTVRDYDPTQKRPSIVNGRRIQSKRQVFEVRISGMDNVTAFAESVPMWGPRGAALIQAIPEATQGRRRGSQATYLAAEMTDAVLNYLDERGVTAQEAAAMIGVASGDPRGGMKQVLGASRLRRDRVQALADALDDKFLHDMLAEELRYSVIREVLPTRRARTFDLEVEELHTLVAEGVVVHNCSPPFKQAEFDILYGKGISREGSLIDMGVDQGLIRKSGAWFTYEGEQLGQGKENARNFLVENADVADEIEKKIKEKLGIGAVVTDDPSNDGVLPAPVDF
For the compound `O=S(=O)(O)Oc1c[nH]c2ccccc12`, the inhibition (commonly the relative decrease from the control value, in per cent) is 75% (active).
The figure for `Cc1ccc(C)c(NC(CC(=O)c2ccccc2)C(=O)OCC(=O)c2cccs2)c1` (stereo not given) is -3.12% (inactive); for `COc1ccc(-c2ccc(Nc3ccc(S(=O)(=O)N4CCCC4)cc3)nn2)cc1OC` it is -1.08% (inactive).
The figure for `CCOP(=O)(OCC)C(Nc1ccc([N+](=O)[O-])cc1)c1ccc(Cl)cc1` (stereo not given) is 5.51% (inactive).
Consider `O=C(N/N=C\c1cc(Br)c(Br)o1)C1COc2ccccc2O1` (stereo not given), for which the inhibition was 0.81% (inactive).
Turning to `COC(=O)C1=C(Nc2ccc(C)cc2)C=C(C)C(C(=O)OC)C1c1ccc(F)cc1` (stereo not given), the inhibition was -4.47% (inactive).
The result for `COc1ccccc1C1C(C#N)=C(N)Oc2c1c(-c1ccccc1)nn2-c1ccccc1` (stereo not given) reads 35.8% (active).
The figure for `CC12CCC(C(=O)N(c3cccc(Cl)c3)C1=O)C2(C)C` (stereo not given) is 2.02% (inactive); for `N#Cc1ccc(C2N=C(c3ccccc3)NO2)cc1` (stereo not given) it is -0.394% (inactive); for `S=C(NCC1COc2ccccc2O1)Nc1ccc(Br)cc1` (stereo not given) it is 2.68% (inactive).
The result for `CCCNC(=O)OC[C@H]1O[C@H](CCO/N=C/[C@@H](NS(=O)(=O)c2ccc(C)cc2)[C@H](C)/C=C/CC(=O)OC)C=C[C@@H]1Oc1ccc(OC)cc1` reads 4.43% (inactive); that for `Cc1oc2cc(Br)c(O)c(Br)c2c1C(=O)c1ccccc1`, 12.7% (inactive); that for `COc1ccc(N2CCN(C(=O)C3CCN(S(=O)(=O)c4ccc(C)cc4)CC3)CC2)cc1`, -2.81% (inactive).
For the compound `O=C(O)CSc1c2c(nc3cc(C(=O)Nc4cccc(C(F)(F)F)c4)ccc13)CCCC2`, the inhibition is 45.1% (active).
The figure for `COc1c(O)ccc2c1CN1CCc3cc4c(cc3C1C2)OCO4` (stereo not given) is 68.5% (active); for `COc1ccc(-c2cc(C(F)(F)F)nc(S(C)(=O)=O)n2)cc1OC` it is 42% (active).
The result for `COc1cccc(NC(=O)c2ccc3c(SCC(=O)O)c4c(nc3c2)CCCC4)c1` reads 16.6% (inactive); that for `Cc1ccc(Nc2nc(CSc3nnc(-c4ccncc4)n3-c3ccccc3C)cs2)cc1`, 16.7% (inactive); that for `COCCNC(=O)COc1ccc(N(C)S(=O)(=O)c2ccc3ccccc3c2)cc1`, 2.67% (inactive).
The result for `Cc1ccc(NC(=O)CSc2nnc(CNC(=O)c3ccccc3F)o2)cc1` reads -1.52% (inactive).
With `CCC(c1nnnn1Cc1ccccc1)N(Cc1cc2cc(OC)ccc2[nH]c1=O)CC1CCCO1` (stereo not given), the inhibition is -10.9% (inactive).
Consider `O=C(Cc1ccccc1)Nc1cccc(NC(=O)c2ccccc2)c1`, for which the inhibition was -3.56% (inactive).
The result for `COc1ccc(N=C(C)c2sc3ccccc3c2O)cc1` reads 0.51% (inactive); that for `CC1CCC(NC(=O)C2c3ccccc3C(=O)N2Cc2ccc3c(c2)OCO3)CC1` (stereo not given), -1.41% (inactive); that for `CN(C)c1ccc(/C=C2\NC(=S)N(Cc3ccccc3)C2=O)cc1`, -1.92% (inactive).
Take `O=C(c1[nH]ncc1-c1ccc(Cl)cc1)C1CO1` (stereo not given): the inhibition was 33% (active).
The result for `Cc1ccsc1/C=N/NC(=O)Cc1cc(=O)[nH][nH]1` reads 93.6% (active); that for `COc1cccc(CCNC(=O)c2cccc(NC(=O)C3=C(C)OCCS3)c2)c1`, -0.654% (inactive); that for `COc1ccc(OC)c(/C(C)=N\NC(=O)c2cc3cc(Cl)ccc3n2C)c1`, 9.04% (inactive).
The result for `CCN(CC)C(=O)CN(c1cccc([N+](=O)[O-])c1)S(=O)(=O)c1ccccc1` reads 0.016% (inactive).
In the case of `COc1ccc(N2CCN(C(C)=C3C(=O)c4ccccc4C3=O)CC2)cc1`, the inhibition is -1.11% (inactive).
The result for `Cc1cc(=O)n2nc(N3CCC(C(=O)Nc4c(F)c(F)c(F)c(F)c4F)CC3)sc2n1` reads 0.056% (inactive); that for `CC1CC(C)(C)CC2(C1)NC(=O)N(CC(=O)Nc1nccs1)C2=O` (stereo not given), -1.2% (inactive); that for `CC(CO)(CO)NC(=O)c1ccc(=O)[nH]n1`, 0.0563% (inactive).
Take `COC(=O)CC1=NN(c2ccccc2)C(=O)C1`: the inhibition is 76.6% (active).
Turning to `CCSc1nnc(NC(=O)c2ccc(C)cc2)s1`, the inhibition was 2.42% (inactive).
`COC(=O)C1=C(C(=O)OC)C(c2cc([N+](=O)[O-])ccc2O)c2sc(=O)[nH]c2S1` (stereo not given): the inhibition is -7.2% (inactive).
For the compound `COc1cccc(N2C(=O)CN(Cc3ccccc3)C2=S)c1`, the inhibition was 0.665% (inactive).
For `Cc1cccc(C)c1NC(=S)N(Cc1cccnc1)Cc1ccccc1Cl`, the inhibition was 2.64% (inactive).
Take `CCc1ccccc1N(CC(=O)NCC1CCCO1)C(=O)CCC(=O)Nc1nccs1` (stereo not given): the inhibition is -1.77% (inactive).
The result for `C#CCN1C(=O)C(O)(CC(=O)c2cc(OC)ccc2OC)c2ccccc21` (stereo not given) reads 2.4% (inactive).
The figure for `COc1ccc(CNC(=O)CN(c2ccc(OC)c(Cl)c2)S(=O)(=O)c2ccc(C)cc2)cc1` is -0.316% (inactive); for `CN(C)c1ccc(C=C2C(=O)OC3(CCCC3)OC2=O)cc1` it is -3.67% (inactive); for `CC(=O)c1c(N2CCN(c3ccc(F)cc3)CC2)nc(=S)n(-c2ccccc2)c1C` it is -0.168% (inactive).
The figure for `CCN(CC)c1ccc2oc(=O)c(C)nc2c1` is 30.2% (active); for `Cc1ccc(-n2c(=O)cc(N3CCN(Cc4ccccc4)CC3)[nH]c2=O)cc1` it is -1.51% (inactive).
`O=c1oc2ccccc2cc1-c1csc(Nc2ccc(O)cc2)n1`: the inhibition was -3.92% (inactive).
The figure for `C=CCN(C(=O)Nc1ccc2oc(C)nc2c1)c1ccccc1` is 1.61% (inactive); for `COc1ccc(C2C(C#N)=C(N)Oc3n[nH]c(C)c32)cc1CN1CCN(c2ccc(F)cc2)CC1` (stereo not given) it is 49.8% (active).
For `CCOc1ccc(N2CC(C(=O)N/N=C/c3sccc3C)CC2=O)cc1` (stereo not given), the inhibition is -0.809% (inactive).
The figure for `CCCc1[nH]nc2c1C(c1ccc(Br)s1)C(C#N)=C(N)O2` (stereo not given) is 56% (active); for `CCOC(=O)N1CCC(NC(=O)COc2cc(=O)n(C)c3ccccc23)CC1` it is -3.15% (inactive).
The result for `O=C(Cc1ccccc1F)NC1CCSc2ccccc21` (stereo not given) reads -0.276% (inactive); that for `CCc1cc(CNC(=O)CC2C(=O)NCCN2Cc2ccccc2C(F)(F)F)on1` (stereo not given), -0.415% (inactive); that for `S=c1nccc(-c2cc(Cl)sc2Cl)[nH]1`, 2.58% (inactive).
Regarding `COc1ccc(C(=O)NCCSc2ccccc2C)cc1`, the inhibition was 3.07% (inactive).
With `COc1ccc(C(=O)c2c(C)oc3cc([N+](=O)[O-])c(O)c([N+](=O)[O-])c23)cc1`, the inhibition was 8.62% (inactive).
The result for `COC(=O)c1sc(SC)c(S(=O)(=O)C(C)C)c1N/N=C(\C#N)S(=O)(=O)c1ccccn1` reads 3.07% (inactive); that for `COc1ccc(Nc2ncnc3ccc(Br)cc23)c(OC)c1`, -1.95% (inactive); that for `O=C(C1CCCN(S(=O)(=O)c2ccc([N+](=O)[O-])cc2)C1)N1CCCCC1` (stereo not given), -2.27% (inactive).

Values taken from PubChem BioAssay AID2221 (Broad Institute, 2009).
